Data published in PubChem BioAssay (NCI).
This is part of a sample that, as a whole, favours compounds with a hit. Of some 79,000 tested, about 15% had one in any assay. Unmarked numbers belong to inactive results. Active and inactive are the calls of the source. No stated cut-off is given here; in the data, active means growth inhibition above about 70%; inactive means the rest.

How the values were obtained:
[1] = NCI Yeast Anticancer Drug Screen. Data for the wt1 strain (AID 149);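 further: 0% = growth of vehicle-treated wt1 cultures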; details: S. cerevisiae wt1 strain (SPY 50644) growth inhibition, hits give high values
How it was run: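 Measured: growth of wt1 yeast under compound versus vehicle treatment, reported as inhibition.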

[2] = NCI Yeast Anticancer Drug Screen. Data for the rad50EPP+ strain (AID 151);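 further: 0% = growth of vehicle-treated control cultures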; details: S. cerevisiae rad50 mutant strain, hits give high values
How it was run: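 Genetically defined yeast (rad50EPP+, DNA damage repair alteration) is grown with compound, and inhibition of growth is expressed relative to vehicle-treated controls.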

[3] = NCI Yeast Anticancer Drug Screen. Data for the mgt1 strain (AID 153); details: S. cerevisiae mgt1 mutant growth inhibition, hits give high values
How it was run: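 In the mgt1 strain, test compounds were added and growth inhibition was determined relative to vehicle-treated controls.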

[4] = NCI Yeast Anticancer Drug Screen. Data for the rad50 strain (AID 155);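 further: 0% = growth of vehicle-only cultures of the same strain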; details: S. cerevisiae rad50 strain growth inhibition, hits give high values
How it was run: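 Growth of the mutant yeast was measured after compound exposure and referenced to vehicle-treated cultures.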

[5] = NCI Yeast Anticancer Drug Screen. Data for the mec2-1 strain (AID 157); details: S. cerevisiae mec2-1 strain, hits give high values
How it was run: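 Each compound was tested on mec2-1 yeast, a strain altered in DNA damage repair or cell cycle control. Growth inhibition is reported relative to vehicle.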

[6] = NCI Yeast Anticancer Drug Screen. Data for the rad14 strain (AID 159);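 further: 0% = growth of vehicle-treated control cultures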; details: S. cerevisiae rad14 strain growth inhibition, hits give high values
How it was run: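 Here, inhibition of yeast growth was measured after compound exposure, using a strain with a genetic defect in DNA damage repair and vehicle-treated cultures as the reference.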

[7] = NCI Yeast Anticancer Drug Screen. Data for the sgs1 mgt1 strain (AID 161);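 further: 0% = growth of cultures given vehicle only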; details: S. cerevisiae sgs1 mgt1 strain, hits give high values
How it was run: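 Genetically altered yeast, compound exposure, growth inhibition relative to vehicle.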

[8] = NCI Yeast Anticancer Drug Screen. Data for the CLN2oe strain (AID 163);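 further: 0% = growth of vehicle-only control cultures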; details: S. cerevisiae CLN2oe strain, hits give high values
How it was run: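 First, the altered yeast strain was treated with each compound; second, its growth was measured; finally, inhibition was derived by comparison with vehicle controls.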

[9] = NCI Yeast Anticancer Drug Screen. Data for the cln2 rad14 strain (AID 165);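 further: 0% = growth equal to vehicle treated cultures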; details: S. cerevisiae cln2 rad14 strain, hits give high values
How it was run: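 Test compounds were added to cln2 rad14 yeast cultures; inhibition of growth was then determined by comparison with vehicle treatment.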

[10] = NCI Yeast Anticancer Drug Screen. Data for the bub3 strain (AID 167); details: S. cerevisiae bub3 mutant strain, hits give high values
How it was run: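 Whole-cell yeast assay. The mutant strain was incubated with compounds, and growth inhibition was determined by comparison with vehicle-treated cells.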

[11] = NCI Yeast Anticancer Drug Screen. Data for the wt2 strain (AID 169);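 further: 0% = growth of vehicle-treated yeast cultures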; details: S. cerevisiae wt2 strain growth inhibition, hits give high values
How it was run: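 The panel's yeast strains carry defined changes in DNA repair or cell cycle genes. Each strain is grown with compound, and growth loss is scored relative to vehicle.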

[12] = NCI Yeast Anticancer Drug Screen. Data for the sgs1 strain (AID 173);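 further: 0% = growth of vehicle-only control cultures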; details: S. cerevisiae sgs1 mutant, hits give high values
How it was run: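 Vehicle-treated cultures served as reference for growth inhibition of a yeast strain altered in DNA damage repair or cell cycle control after compound exposure.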

[13] = NCI Yeast Anticancer Drug Screen. Data for the mlh1 rad18 strain (AID 175); details: S. cerevisiae mlh1 rad18 strain growth inhibition, hits give high values
How it was run: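 Inhibition values reflect reduced growth of mutant yeast versus vehicle-treated controls following compound exposure; the mutations affect DNA damage repair.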

[14] = NCI Yeast Anticancer Drug Screen. Data for the rad18 strain (AID 177); details: S. cerevisiae rad18 mutant growth inhibition, hits give high values
How it was run: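 Steps: expose repair-mutant yeast to compound; measure growth; express as inhibition relative to vehicle control.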

[15] = at 5.0 µM (retest, dose inferred, filed as 0.5)
[16] = at 50.0 µM (retest, dose inferred, filed as 5.0)

For `COc1cc(C2SCC(=O)N2c2nnc(C(F)(F)F)s2)cc(OC)c1OC` (stereo unspecified), the growth inhibition ([1]; at 1.2 µM) was -84%, the growth inhibition ([1]; at 3.7 µM) was -3% and the growth inhibition ([1]; at 11.0 µM) was -3%. It also gave a growth inhibition ([1]; at 33.0 µM) of -1%, a growth inhibition ([1]; at 100.0 µM) of -3% and a growth inhibition ([2]; at 1.2 µM) of -4%. The growth inhibition ([2]; at 3.7 µM) was -2%, the growth inhibition ([2]; at 11.0 µM) was 3% and the growth inhibition ([2]; at 33.0 µM) was -2%. It also gave a growth inhibition ([2]; at 100.0 µM) of 0%, a growth inhibition ([3]; at 1.2 µM) of -1% and a growth inhibition ([3]; at 3.7 µM) of -2%. The growth inhibition ([3]; at 11.0 µM) was -5%, the growth inhibition ([3]; at 33.0 µM) was -1% and the growth inhibition ([3]; at 100.0 µM) was -4%. It also gave a growth inhibition ([4]; at 1.2 µM) of -1%, a growth inhibition ([4]; at 3.7 µM) of -2% and a growth inhibition [4, 15] of -5%. The growth inhibition ([4]; at 11.0 µM) was -2%, the growth inhibition ([4]; at 33.0 µM) was 0% and the growth inhibition [4, 16] was -18%. The growth inhibition ([4]; at 50.0 µM) was 18.1%, the growth inhibition ([4]; at 100.0 µM) was -5% and the growth inhibition ([5]; at 1.2 µM) was -4%. For the same compound, the growth inhibition ([5]; at 3.7 µM) was 2%, the growth inhibition [5, 15] was 0% and the growth inhibition ([5]; at 11.0 µM) was 4%. The growth inhibition ([5]; at 33.0 µM) was 1%, the growth inhibition [5, 16] was -4% and the growth inhibition ([5]; at 50.0 µM) was 20.9%. The growth inhibition ([5]; at 100.0 µM) was -1%, the growth inhibition ([6]; at 1.2 µM) was -2% and the growth inhibition ([6]; at 3.7 µM) was -2%. The growth inhibition ([6]; at 11.0 µM) was -1%, the growth inhibition ([6]; at 33.0 µM) was -2% and the growth inhibition ([6]; at 100.0 µM) was -4%. For the same compound, the growth inhibition [7, 15] was -4%, the growth inhibition [7, 16] was 2% and the growth inhibition ([7]; at 50.0 µM) was 0.1%. For the same compound, the growth inhibition ([8]; at 1.2 µM) was -7%, the growth inhibition ([8]; at 3.7 µM) was 1% and the growth inhibition ([8]; at 11.0 µM) was -2%. For the same compound, the growth inhibition ([8]; at 33.0 µM) was 0%, the growth inhibition ([8]; at 100.0 µM) was -8% and the growth inhibition [9, 15] was -7%. For the same compound, the growth inhibition [9, 16] was -10%, the growth inhibition ([9]; at 50.0 µM) was -12.5% and the growth inhibition ([10]; at 1.2 µM) was 6%. The growth inhibition ([10]; at 3.7 µM) was 12%, the growth inhibition [10, 15] was 31% and the growth inhibition ([10]; at 11.0 µM) was 28%. The growth inhibition ([10]; at 33.0 µM) was 41%, the growth inhibition [10, 16] was 50% and the growth inhibition ([10]; at 50.0 µM) was 43.1%. It also gave a growth inhibition ([10]; at 100.0 µM) of 48%, a growth inhibition ([11]; at 1.2 µM) of -2% and a growth inhibition ([11]; at 3.7 µM) of -4%. The growth inhibition ([11]; at 11.0 µM) was -2%, the growth inhibition ([11]; at 33.0 µM) was -4% and the growth inhibition ([11]; at 100.0 µM) was -4%. For the same compound, the growth inhibition ([12]; at 1.2 µM) was -3%, the growth inhibition ([12]; at 3.7 µM) was -2% and the growth inhibition ([12]; at 11.0 µM) was -3%. It also gave a growth inhibition ([12]; at 33.0 µM) of -1%, a growth inhibition ([12]; at 100.0 µM) of -1% and a growth inhibition [13, 15] of -4%. The growth inhibition [13, 16] was -9%, the growth inhibition ([13]; at 50.0 µM) was 0.35% and the growth inhibition ([14]; at 1.2 µM) was -2%. It also gave a growth inhibition ([14]; at 3.7 µM) of -2%, a growth inhibition ([14]; at 11.0 µM) of -1% and a growth inhibition ([14]; at 33.0 µM) of -2%. It also gave a growth inhibition ([14]; at 100.0 µM) of -2%.
Compound `CCCCCCCC1(N=[N+]=[N-])C(=O)c2ccccc2N(C)C1=O` (stereo unspecified) has a growth inhibition ([1]; at 1.2 µM) of 7%, a growth inhibition ([1]; at 3.7 µM) of 7% and a growth inhibition ([1]; at 11.0 µM) of 7%. The growth inhibition ([1]; at 33.0 µM) was 59%, the growth inhibition ([1]; at 100.0 µM) was 73% (active) and the growth inhibition ([2]; at 1.2 µM) was 5%. The growth inhibition ([2]; at 3.7 µM) was 15%, the growth inhibition ([2]; at 11.0 µM) was 24% and the growth inhibition ([2]; at 33.0 µM) was 54%. It also gave a growth inhibition ([2]; at 100.0 µM) of 65%, a growth inhibition ([3]; at 1.2 µM) of -11% and a growth inhibition ([3]; at 3.7 µM) of -18%. For the same compound, the growth inhibition ([3]; at 11.0 µM) was -2%, the growth inhibition ([3]; at 33.0 µM) was 51% and the growth inhibition ([3]; at 100.0 µM) was 69%. For the same compound, the growth inhibition ([4]; at 1.2 µM) was -1%, the growth inhibition ([4]; at 3.7 µM) was 1% and the growth inhibition [4, 15] was -4%. It also gave a growth inhibition ([4]; at 11.0 µM) of 13%, a growth inhibition ([4]; at 33.0 µM) of 67% and a growth inhibition [4, 16] of 60%. For the same compound, the growth inhibition ([4]; at 50.0 µM) was 79.3% (active), the growth inhibition ([4]; at 100.0 µM) was 74% (active) and the growth inhibition ([5]; at 1.2 µM) was -3%. The growth inhibition ([5]; at 3.7 µM) was -27%, the growth inhibition [5, 15] was -1% and the growth inhibition ([5]; at 11.0 µM) was -2%. For the same compound, the growth inhibition ([5]; at 33.0 µM) was 72% (active), the growth inhibition [5, 16] was 80% (active) and the growth inhibition ([5]; at 50.0 µM) was 81.2% (active). For the same compound, the growth inhibition ([5]; at 100.0 µM) was 80% (active), the growth inhibition ([6]; at 1.2 µM) was -23% and the growth inhibition ([6]; at 3.7 µM) was -20%. For the same compound, the growth inhibition ([6]; at 11.0 µM) was -20%, the growth inhibition ([6]; at 33.0 µM) was 39% and the growth inhibition ([6]; at 100.0 µM) was 63%. The growth inhibition [7, 15] was -7%, the growth inhibition [7, 16] was 71% (active) and the growth inhibition ([7]; at 50.0 µM) was 79.5% (active). For the same compound, the growth inhibition ([8]; at 1.2 µM) was 21%, the growth inhibition ([8]; at 3.7 µM) was 8% and the growth inhibition ([8]; at 11.0 µM) was 23%. For the same compound, the growth inhibition ([8]; at 33.0 µM) was 61%, the growth inhibition ([8]; at 100.0 µM) was 79% (active) and the growth inhibition [9, 15] was 30%. For the same compound, the growth inhibition [9, 16] was 75% (active), the growth inhibition ([9]; at 50.0 µM) was 68.7% and the growth inhibition ([10]; at 1.2 µM) was -9%. It also gave a growth inhibition ([10]; at 3.7 µM) of -17%, a growth inhibition [10, 15] of 3% and a growth inhibition ([10]; at 11.0 µM) of -15%. The growth inhibition ([10]; at 33.0 µM) was 52%, the growth inhibition [10, 16] was 83% (active) and the growth inhibition ([10]; at 50.0 µM) was 64.5%. For the same compound, the growth inhibition ([10]; at 100.0 µM) was 69%, the growth inhibition ([11]; at 1.2 µM) was 13% and the growth inhibition ([11]; at 3.7 µM) was 16%. It also gave a growth inhibition ([11]; at 11.0 µM) of 20%, a growth inhibition ([11]; at 33.0 µM) of 57% and a growth inhibition ([11]; at 100.0 µM) of 67%. It also gave a growth inhibition ([12]; at 1.2 µM) of 9%, a growth inhibition ([12]; at 3.7 µM) of 14% and a growth inhibition ([12]; at 11.0 µM) of 20%. For the same compound, the growth inhibition ([12]; at 33.0 µM) was 71% (active), the growth inhibition ([12]; at 100.0 µM) was 85% (active) and the growth inhibition [13, 15] was 0%. The growth inhibition [13, 16] was 87% (active), the growth inhibition ([13]; at 50.0 µM) was 76.3% (active) and the growth inhibition ([14]; at 1.2 µM) was 18%. It also gave a growth inhibition ([14]; at 3.7 µM) of 12%, a growth inhibition ([14]; at 11.0 µM) of 20% and a growth inhibition ([14]; at 33.0 µM) of 67%. The growth inhibition ([14]; at 100.0 µM) was 83% (active).
